In paper PMC5540273 (PLoS ONE, 2017):

What was measured:
Settings in all cases: concentration: 1 μM,replicates: in singlicate; n = 1
ADCK4 = test system: ADCK4
AKT1 = test system: AKT1
AKT2 = test system: AKT2
AKT3 = test system: AKT3
ALK = test system: ALK
AMPK-alpha1 = test system: T1, AMPK-alpha1
T1 construct: gene PRKAA1

AMPK-alpha2 = test system: T2, AMPK-alpha2
T2 construct: gene PRKAA2

ANKK1 = test system: ANKK1
ARK5 = test system: T3, ARK5
T3 construct: gene NUAK1

ASK1 = test system: T4, ASK1
T4 construct: gene MAP3K5

ASK2 = test system: T5, ASK2
T5 construct: gene MAP3K6

AURKA = test system: AURKA
AURKB = test system: AURKB
AURKC = test system: AURKC
AXL = test system: AXL
BIKE = test system: T6, BIKE
T6 construct: gene BMP2K

BLK = test system: BLK
BMPR1A = test system: BMPR1A
BMPR1B = test system: BMPR1B
BMPR2 = test system: BMPR2
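Further: KINOMEscan kinase panel screen.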

| Structure (SMILES) | %Inh (ADCK4) [%] | %Inh (AKT1) [%] | %Inh (AKT2) [%] | %Inh (AKT3) [%] | %Inh (ALK) [%] | %Inh (AMPK-alpha1) [%] | %Inh (AMPK-alpha2) [%] | %Inh (ANKK1) [%] | %Inh (ARK5) [%] | %Inh (ASK1) [%] | %Inh (ASK2) [%] | %Inh (AURKA) [%] | %Inh (AURKB) [%] | %Inh (AURKC) [%] | %Inh (AXL) [%] | %Inh (BIKE) [%] | %Inh (BLK) [%] | %Inh (BMPR1A) [%] | %Inh (BMPR1B) [%] | %Inh (BMPR2) [%] |
| --- | --- | --- | --- | --- | --- | --- | --- | --- | --- | --- | --- | --- | --- | --- | --- | --- | --- | --- | --- | --- |
| CCCC(=O)Nc1n[nH]c2ncccc12 [SB-601436] | 0 | 0 | 0 | 2 | 0 | 0 | 0 | 13 | 0 | 0 | 0 | 0 | 18 | 0 | 18 | 9 | 19 | 0 | 0 | 17 |
| C[C@@H](Oc1cc(-n2cnc3ccc(-c4ccncc4)cc32)sc1C(N)=O)c1ccccc1Cl [GSK483724] | 76 | 41 | 22 | 0 | 20 | 8 | 12 | 17 | 0 | 10 | 0 | 0 | 19 | 50 | 32 | 92.9 | 31 | 0 | 0 | 3 |
| CCn1c(-c2nonc2N)nc2cncc(Br)c21 [SB-738004] | 23 | 0 | 13 | 0 | 31 | 18 | 0 | 1 | 0 | 13 | 0 | 14 | 17 | 0 | 22 | 23 | 0 | 0 | 17 | 58 |
| O=C(NCC1CC1)c1ccc(-c2cc(C(=O)NC3CC3)ccc2F)cc1 [GW810445] | 23 | 24 | 0 | 0 | 10 | 0 | 0 | 0 | 0 | 19 | 0 | 0 | 4 | 0 | 10 | 0 | 30 | 0 | 0 | 15 |
| Cn1ccc2ncnc(Oc3ccc(NC(=O)Nc4cc(C(C)(C)C)on4)c(Cl)c3)c21 | 19 | 18 | 0 | 0 | 38 | 0 | 21 | 10 | 4 | 11 | 0 | 6 | 88 | 15 | 97.2 | 0 | 87 | 7 | 16 | 5 |
| O=C(Nc1ccc(Oc2ccc3nc(NC(=O)C4CC4)cn3n2)c(F)c1)c1cccn(-c2ccccc2)c1=O | 0 | 18 | 13 | 30 | 0 | 0 | 3 | 0 | 0 | 3 | 0 | 0 | 4 | 42 | 90.4 | 25 | 90.3 | 12 | 0 | 0 |
| O=c1[nH]cc(-c2ccc(O)cc2)c2sc(-c3ccncc3)cc12 [GSK1033723] | 16 | 0 | 16 | 97.2 | 0 | 0 | 13 | 10 | 13 | 0 | 0 | 16 | 8 | 8 | 96.1 | 19 | 0 | 0 | 0 | 39 |
| C[C@@H](Oc1cc(-n2cnc3cc(-c4cnn(C)c4)ccc32)sc1C(N)=O)c1ccccc1Cl [GSK580432] | 29 | 0 | 0 | 0 | 31 | 39 | 27 | 0 | 98.7 | 0 | 15 | 38 | 90.6 | 100 | 97.4 | 100 | 89 | 19 | 0 | 0 |
| Cc1cccc(-c2nc(Nc3ccncc3)c3sccc3n2)n1 [GW869641] | 8 | 5 | 0 | 3 | 33 | 20 | 27 | 12 | 0 | 25 | 29 | 48 | 43 | 30 | 33 | 13 | 15 | 4 | 82 | 37 |
| CN(c1cccc(CNc2nc(Nc3ccc4c(c3)CC(=O)N4)ncc2C(F)(F)F)c1)S(C)(=O)=O | 29 | 0 | 0 | 0 | 41 | 26 | 5 | 0 | 99.3 | 0 | 0 | 93.8 | 99.4 | 88 | 64 | 95 | 0 | 0 | 0 | 39 |
| Cc1ccc(CC(=O)N2CCc3cc(-c4cn(C)c5ncnc(N)c45)ccc32)cc1 [GSK2634758] | 9 | 0 | 1 | 30 | 0 | 0 | 29 | 23 | 37 | 3 | 0 | 8 | 96.1 | 47 | 98.8 | 16 | 31 | 0 | 0 | 0 |
| OCCn1cc(-c2cnc3nnn(Cc4ccc5ncccc5c4)c3n2)cn1 | 0 | 0 | 0 | 45 | 0 | 3 | 0 | 0 | 0 | 19 | 0 | 0 | 0 | 0 | 0 | 0 | 4 | 7 | 0 | 0 |
| CCN1CCN(CCCC(=O)Nc2n[nH]c3nc(-c4ccc(O)cc4)c(Br)cc23)CC1 [SB-731579] | 16 | 0 | 0 | 0 | 0 | 0 | 0 | 0 | 5 | 0 | 49 | 0 | 5 | 0 | 57 | 9 | 0 | 0 | 15 | 12 |
| NC(=O)c1ccc(-c2cc3ncnc(SCC(=O)O)c3s2)cc1 | 3 | 0 | 0 | 0 | 0 | 0 | 0 | 0 | 0 | 0 | 0 | 0 | 80 | 33 | 0 | 1 | 0 | 0 | 1 | 0 |
| COC(=O)Nc1nc2cc(Oc3ccc(NC(=O)Nc4cc(C(F)(F)F)ccc4Cl)cc3)ccc2[nH]1.Cl [GW697465] | 48 | 0 | 0 | 0 | 30 | 0 | 0 | 0 | 0 | 11 | 0 | 0 | 86 | 53 | 98 | 8 | 63 | 0 | 0 | 21 |
| COC(=O)c1cccc(NC(=O)NC2CCN(c3ccnc(NCc4ccc(F)cc4)n3)CC2)c1 [GSK1379860] | 18 | 0 | 0 | 0 | 30 | 0 | 0 | 0 | 10 | 0 | 4 | 0 | 0 | 13 | 9 | 13 | 24 | 0 | 0 | 9 |
| NC(=O)Nc1sc(-c2ccc(F)cc2)cc1C(N)=O [GW789449] | 7 | 0 | 0 | 0 | 52 | 25 | 15 | 86 | 0 | 26 | 0 | 55 | 83 | 85 | 40 | 98.2 | 46 | 6 | 11 | 78 |
| CSc1nccc(-c2c(-c3ccc(F)cc3)ncn2CCCN2CCOCC2)n1.Cl [SB-217146] | 25 | 14 | 0 | 0 | 0 | 0 | 0 | 1 | 0 | 0 | 0 | 7 | 35 | 0 | 0 | 0 | 0 | 0 | 4 | 39 |
| c1ccc(Oc2ccc(Nc3ccnc4ccc(-c5ccccn5)cc34)cc2)cc1 [GW407034] | 19 | 0 | 17 | 0 | 28 | 10 | 0 | 0 | 26 | 4 | 11 | 6 | 19 | 4 | 0 | 8 | 90.2 | 11 | 0 | 26 |
| CN1CCN(CCCNc2nccc(-c3c(-c4ccc(F)cc4)nn4cc(C(N)=O)ccc34)n2)CC1 [GW622475] | 100 | 0 | 12 | 0 | 26 | 18 | 11 | 29 | 19 | 0 | 0 | 20 | 5 | 10 | 17 | 26 | 56 | 0 | 37 | 0 |
